Assay results taken from ChEMBL document CHEMBL2218924, “A broad activity screen in support of a chemogenomic map for kinase signalling research and drug discovery” (Biochem J, 2013).

target: T1, Serine/threonine-protein kinase 17A (Homo sapiens) (UniProt Q9UEE5); settings: at 1 µM
T1 sequence (whole entry): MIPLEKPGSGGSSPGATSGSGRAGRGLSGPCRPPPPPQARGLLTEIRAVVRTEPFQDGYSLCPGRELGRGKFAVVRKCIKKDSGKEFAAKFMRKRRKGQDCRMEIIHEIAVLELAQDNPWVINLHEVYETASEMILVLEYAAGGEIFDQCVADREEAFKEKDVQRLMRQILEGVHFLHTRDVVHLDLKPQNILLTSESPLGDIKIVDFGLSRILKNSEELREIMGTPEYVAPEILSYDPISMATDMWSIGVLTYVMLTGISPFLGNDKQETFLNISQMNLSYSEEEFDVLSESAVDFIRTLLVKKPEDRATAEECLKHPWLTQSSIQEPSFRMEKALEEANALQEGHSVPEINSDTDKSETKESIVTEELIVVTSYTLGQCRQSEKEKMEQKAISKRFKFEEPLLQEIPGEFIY

| SMILES | residual activity |
| --- | --- |
| O=C1Cc2c([nH]c3ccc([N+](=O)[O-])cc23)-c2ccccc2N1 | 10% |
| CCOC(=O)c1c(C)[nH]c(/C=C2\C(=O)Nc3ccccc32)c1C | 86% |
| O=C1NC(=O)C(c2c[nH]c3ccccc23)=C1c1c[nH]c2ccccc12 | 67% |
| N#C/C(=C1/Nc2ccccc2S1)c1ccnc(NCCc2cccnc2)n1 | 60% |
| CCCCc1c(-c2ccc(OC)cc2)[nH]c2nccnc12 | 79% |
| Nc1ncnc2[nH]nc(Nc3ccc(F)cc3)c12 | 45% |
| c1ccc(-c2cnc(Nc3ccc(OCCN4CCCC4)cc3)s2)cc1 | 31% |
| NC(=O)c1ccc(-c2nc(-c3ccc4c(c3)OCCO4)c(-c3ccccn3)[nH]2)cc1 | 89% |
| O=C(Nc1nc2ccccc2n1CCN1CCOCC1)c1cccc([N+](=O)[O-])c1 | 104% |
| COc1ccc(COc2ccc(Cc3cnc(N)nc3N)cc2OC)cc1 | 112% |
| COc1ccc(Cl)cc1NC(=O)Nc1cc(C)nc2ccccc12 | 97% |
| CCCCc1c(-c2ccc(O)cc2)[nH]c2nccnc12 | 77% |
| Cc1cc(C)c(/C=C2\C(=O)Nc3ccccc32)[nH]1 | 26% |
| O=C1Nc2ccccc2/C1=C\c1c(Cl)[nH]c2ccccc12 | 83% |
| O=C1Cc2c([nH]c3ccc(Br)cc23)-c2ccccc2N1 | 76% |
| O=C(c1cc2cc(O)ccc2[nH]1)c1cc2cc(O)ccc2[nH]1 | 13% |
| CN([C@@H](Cc1ccc(OS(=O)(=O)c2cccc3cnccc23)cc1)C(=O)N1CCN(c2ccccc2)CC1)S(=O)(=O)c1cccc2cnccc12 | 117% |
| O=C(Nc1ccc(Cl)cc1)c1ccccc1NCc1ccncc1 | 99% |
| COc1ccc(-c2cnc3c(-c4ccsc4)cnn3c2)cc1 | 95% |
